Measurements: PubChem BioAssay AID1220 (Sanford-Burnham Center for Chemical Genomics, 2008)
Hit rate of the full screen: of about 190,000 compounds, about 1,300 (0.68%) were called active. For the sample, actives were picked, then their nearest neighbours and some compounds at random. A number with no mark means an inactive call. Cut-off read from the data, not from the text of the source: active = inhibition above about 50%; inactive = the rest.

Molecular target: Mannose-6-phosphate isomerase (Homo sapiens) (UniProt P34949)
Sequence (P34949 whole entry, looked up): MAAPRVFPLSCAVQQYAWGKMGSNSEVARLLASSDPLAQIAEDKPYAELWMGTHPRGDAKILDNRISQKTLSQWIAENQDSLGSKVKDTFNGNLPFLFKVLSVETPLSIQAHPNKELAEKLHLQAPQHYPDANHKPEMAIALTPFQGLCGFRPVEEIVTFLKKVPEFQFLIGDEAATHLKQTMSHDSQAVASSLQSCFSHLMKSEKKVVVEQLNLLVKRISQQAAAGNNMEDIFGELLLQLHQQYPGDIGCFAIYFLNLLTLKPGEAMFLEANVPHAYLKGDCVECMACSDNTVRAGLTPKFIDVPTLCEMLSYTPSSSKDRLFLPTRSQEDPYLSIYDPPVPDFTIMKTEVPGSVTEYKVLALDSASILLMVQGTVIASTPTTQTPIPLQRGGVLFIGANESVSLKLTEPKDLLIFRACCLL
Assay: human PMI inhibitors, high substrate, primary screen, biochemical, fluorescence intensity, high mannose 6-phosphate (AID 1220)
Settings: recombinant PMI enzyme, coupled fluorescence intensity; at 20 µM; hits give high values

| SMILES | inhibition |
| --- | --- |
| CC1(C(=O)O)Sc2[nH]c(=O)sc2C2c3ccccc3OC(=O)C21 (stereo unspecified) | 14.1% |
| CCOC(=O)C1(Cc2ccccc2C)CCCN(Cc2cc(OC)c(O)c(OC)c2)C1 (stereo unspecified) | 65.5% (active) |
| COc1ccc(NC(=O)CSc2nc(N)c3cc4c(nc3n2)CCCC4)c(OC)c1 | -6.7% |
| COc1ccc(/C=N/c2c(-c3ccc(OC)cc3)nc3n2CCS3)cc1 | 57.2% (active) |
| CC(=O)NC(c1cccs1)c1cc([N+](=O)[O-])c2cccnc2c1O (stereo unspecified) | 43.2% |
| C=CCn1c(SCC(=O)Nc2ccc3c(c2)OCO3)nnc1-c1ccccc1 | 25.6% |
| CC(=O)Nc1c(S(=O)(=O)c2ccccc2)c2nc3ccccc3nc2n1Cc1ccccc1 | 7.9% |
| COc1cc(Cl)cc2c1Sc1ccccc1/C2=C/CCN(C)C | -9.3% |
| COc1cccc(-n2c(N)c(C#N)c3ccc([N+](=O)[O-])cc3c2=O)c1 | 16.8% |
| CC(C)C(c1nnnn1C1CCCCC1)N1CCCc2ccccc21 (stereo unspecified) | 8.3% |
| Cc1ccc(Sc2cnc(N)nc2C)cc1 | 3.4% |
| CCN(CC)c1ccc(/C=N/N2CCN(Cc3ccc(C)cc3C)CC2)c(O)c1 | 39.8% |
| COc1ccc(NC(=O)Nc2cc(NC(=O)Nc3ccc(OC)cc3)c(C)nc2C)cc1 | -8.6% |
| CC(C)(C)c1nn(-c2ccccc2)c2nc(Cl)c(C=O)cc12 | -0.4% |
| COc1cc(Br)cc(C=Nc2cccc(C(F)(F)F)c2)c1O | 15.9% |
| NC(=O)C1=C[C@@H](c2csc3ccccc23)C[C@@H](OCCCCO)O1 | 59.2% (active) |
| COc1c(C(=O)NCCSC(C)(C)C)ccc2ccccc12 | 2.8% |
| COc1ccc(CNCC(O)(c2ccc(Cl)cc2)c2ccc(Cl)cc2)cc1 | 0% |
| Cc1cc(NC(=O)c2ccco2)ncc1NC(=O)CCc1ccccc1 | 34.9% |
| Cc1[nH]n(-c2ccccc2)c(=O)c1C(c1ccccc1C(=O)O)c1c(C)[nH]n(-c2ccccc2)c1=O | -21.9% |
| CCOC(=O)C1=C(C)NC(=O)NC1c1ccc(N(CC)CC)cc1 (stereo unspecified) | 25.8% |
| CC(C)OCCCNc1ncc2c(n1)CC(c1ccc(N(C)C)cc1)CC2=O (stereo unspecified) | 22.7% |
| Cc1nn(CC(=O)NCc2ccccc2F)c(C)c1[N+](=O)[O-] | 2.2% |

| SMILES | inhibition |
| --- | --- |
| Cc1nc2ccc(NC(=S)NCCCO)cc2nc1C | -2.9% |
| Clc1cccc(CN2COc3c(cc(Cl)c4cccnc34)C2)c1 | 51.8% (active) |
| CC1OC(Nc2cccc3ccccc23)C(O)C(O)C1O (stereo unspecified) | 60.5% (active) |
| Cc1ccc2cccc(NC3OC(=O)c4ccccc43)c2n1 (stereo unspecified) | 59.9% (active) |
| CCn1c(C)cc(C=C2C(=O)c3ccccc3C2=O)c1C | 20.2% |
| O=C(NC(=S)Nc1cccc2cnccc12)c1ccccc1 | 54.7% (active) |
| O=c1[nH]c2cc3c(cc2cc1CN(Cc1nnnn1CC1CCCO1)C1CCCCC1)OCO3 (stereo unspecified) | 5.5% |
| C/C(=C\C(=S)Nc1ccccc1)Nc1cccc2ccccc12 | 60.8% (active) |
| O=C1CN2NC(=S)N(c3ccc(Cl)cc3)C2=CN1c1ccc(Cl)cc1 | -2.8% |
| CCOC(=O)C1=C(C)NC(C)=C(C(=O)OCC)C1C(=O)OCC(N)=O | -7.6% |
| CCOC(=O)c1cc2c(ccn2C)n1Cc1ccc(Cl)cc1 | 52.4% (active) |
| CCOC(=O)c1nn(-c2ccccc2)c(C(=O)OCC)c1N | 10.9% |
| Cc1ccc2nc(N3CCN(c4ccccc4F)CC3)c(C=O)c(=O)n2c1 | 19.9% |
| Cc1cc(C)c(S(=O)(=O)n2nc(C)c(Br)c2C)c(C)c1 | -6.9% |
| CSc1sc(C)cc1C1C(C#N)=C(N)N(c2cccnc2)C2=C1C(=O)CC(C)(C)C2 (stereo unspecified) | 13.9% |
| CCN(Cc1ccncc1)S(=O)(=O)c1ccc(C(C)=O)cc1 | -13.6% |
| O=C(NCc1ccc(Cl)cc1)C(=O)NCC(c1cccnc1)N1CCN(c2ccc(F)cc2)CC1 (stereo unspecified) | 2.5% |
| O=C1CCCN1c1nccs1 | -6.6% |
| CC1=C/C(=N\OC(=O)/C=C/c2ccccc2)C(C)=CC1=O | 8.4% |
| COC(=O)C1=C(C)NC(C)=C(C(=O)OC)C1c1ccc(-c2cc(Cl)ccc2Cl)o1 | -1.9% |
| CN(Cc1nccn1C)C(=O)CC1C(=O)NCCN1CC(c1ccccc1)c1ccccc1 (stereo unspecified) | 25.1% |
| O=C(/C=C/c1ccccc1)NC1CCS(=O)(=O)C1 (stereo unspecified) | -10.3% |
| O=C1N/C(=C/c2ccc(N3CCOCC3)o2)C(=O)N1c1ccccc1 | 9% |

| SMILES | inhibition |
| --- | --- |
| c1ccc(N2CCN(Cc3ccnc4ccccc34)CC2)cc1 | -101% |
| CCc1ccc(NC(=O)c2c(C(=O)Nc3ccccc3)sc3nc(C)cc(=O)n23)cc1 | -2.4% |
| O=C(N/N=C/c1c[nH]c2ccccc12)c1cc(-c2ccccc2)n[nH]1 | -2.4% |
| CCOC(=O)COc1ccc2ccccc2c1/C=C/[N+](=O)[O-] | 54.6% (active) |
| CCCC(=O)c1ccc(N2CCN(S(=O)(=O)c3ccccc3)CC2)c(F)c1 | 9.7% |
| O=C(CCNc1ccc(F)cc1)c1cccc([N+](=O)[O-])c1 | 48.4% |
| O=C(O)C1=C[C@H](c2ccccc2)C[C@H](OCc2ccc(CO)cc2)O1 | 2.2% |
| C=CCc1cccc(/C=N/c2ncccc2O)c1O | 34.3% |
| CCn1c(/C=N/c2nc3ccccc3n2C)nc2ccccc21 | 33.8% |
| COc1cc(CNc2ccc(N3CCN(C(C)=O)CC3)cc2)ccc1OCc1ccc(F)cc1 | 27% |
| CCOC(=O)c1c(NC(=O)c2c(C(=O)O)cccc2[N+](=O)[O-])sc(C)c1C | 8.7% |
| COc1ccc(NC(=O)N2CCN(S(C)(=O)=O)CC2)cc1OC | 14% |
| COCc1ccc(CN2CCc3c([nH]c4ccccc34)C2CC(C)C)o1 (stereo unspecified) | 52% (active) |
| C=CCc1cccc2cc(C(=O)NCc3cccnc3)c(=O)oc12 | 3.6% |
| COc1cc2c(cc1NC(=O)CSc1cccc[n+]1[O-])oc1ccccc12 | -6.2% |
| COC(=O)c1ccccc1NC(=O)CNc1cc(Cl)ccc1N1CCOCC1 | 9.8% |
| CCOC(=O)c1cc(CC)sc1/N=C/c1c(O)ccc2ccccc12 | 60.7% (active) |
| Clc1cc(Cl)cc(C2=NCCC(c3ccccc3)O2)c1 (stereo unspecified) | 15.6% |
| CC(C)[C@H](NC(=O)c1ccccc1)C(=O)OCc1nnc(-c2ccccc2)o1 | 3.9% |
| O=C(COC(=O)COc1ccccc1[N+](=O)[O-])NC1CCCC1 | -5.1% |
| CC(C)CC(=O)NC(=S)Nc1ccc(S(=O)(=O)N2CCCC2)cc1 | -1% |
| CC(C)N1C(=O)S/C(=C/c2ccc3c(c2)n(C)c(=O)n3C)C1=O | 7.6% |
| COc1ccc(CCNc2ccc(S(=O)(=O)N3CCCC3)cc2[N+](=O)[O-])cc1 | -0.1% |

| SMILES | inhibition |
| --- | --- |
| Cc1ccsc1/C=C/c1ccc2cccc(O)c2n1 | -8.2% |
| CC(O)CNCc1ccc(-c2ccccc2)cc1 (stereo unspecified) | 0.1% |
| O=C(CNC(=S)N(CCCN1CCOCC1)Cc1cccs1)N1CCCC1 | -5% |
| CN1CCN(CC(=O)Nc2cc(N3CCOCC3)ccc2[N+](=O)[O-])CC1 | 62.6% (active) |
| COc1ccc2c(c1)CC/C(=C\C=C\c1ccccc1OC)C2=O | 53.3% (active) |
| COc1cc(C2=NOC(C(=O)N3CCCCCC3)C2)cc(OC)c1OC (stereo unspecified) | -5.6% |
| COCc1ccc(O)c2ncccc12 | 22.6% |
| COc1ccccc1OCc1ccc(C(=O)OCC2CCCO2)o1 (stereo unspecified) | -2% |
| CC(C)c1ccc(N2C(=O)CC(Sc3ncn[nH]3)C2=O)cc1 (stereo unspecified) | 22.4% |
| Cc1onc(-c2ccccc2)c1C(=O)N1CCN(C(=O)c2ccco2)CC1 | 2% |
| CC(=O)Nc1cccn(Cc2c(Cl)cccc2Cl)c1=O | 8.5% |
| CC(C)N1CCN(Cc2ccsc2)CC1CCO (stereo unspecified) | 5.4% |
| CCn1c(SCC(=O)Nc2cc(OC)c(OC)c(OC)c2)nnc1-c1cccs1 | 0.1% |
| COc1cccc(C2CC(c3c(Cl)cccc3Cl)n3nc(N)nc3N2)c1 (stereo unspecified) | 11.8% |
| Cc1cccc(C)c1N(CC(=O)N1CCN(c2ccccc2F)CC1)S(C)(=O)=O | 1.2% |
| O=[N+]([O-])c1cccnc1N1CCCCC1 | 10.7% |
| O=C(COC(=O)c1ccncc1)Nc1cccc(Cl)c1 | 23.4% |
| CNC(=O)CSc1nnnn1-c1cc(C)ccc1C | 5.1% |
| Fc1ccc(NC(=S)Nc2cccc3cnccc23)cc1 | -10.5% |
| O=C(Nc1c(F)cc(F)cc1Br)c1cc2nc(C(F)F)cc(C(F)F)n2n1 | 18.1% |
| CCOc1cc(NC(=S)NCCOC)c(OCC)cc1NC(=O)c1ccco1 | 22.6% |
| Cc1c(Cl)cccc1Nc1nc(N)nc(CSCCO)n1 | -1.1% |
| COC(=O)CCC/C=C1/SCC(NC(=O)c2ccccc2)/C1=N/O (stereo unspecified) | -7.4% |

| SMILES | inhibition |
| --- | --- |
| COc1cc2c(C(=O)N3CCN(C)CC3)c(C)oc2cc1Br | 11.7% |
| Cn1ncc(N=Cc2ccccc2)c1C(=O)Nc1cccc(Cl)c1 | 14.7% |
| CCOc1ccc2oc(C(=O)NC3CCN(Cc4ccccc4)CC3)c(C)c2c1 | -4.4% |
| COc1cccc(N=Cc2c[nH][nH]c2=O)c1 | 16.7% |
| Cc1cc(NC(=O)c2c(F)cccc2F)n(-c2nc3ccccc3[nH]2)n1 | 3% |
| CC1=C(C)/C(=N\OC(=O)/C=C/c2ccccc2)C=CC1=O | 35.2% |
| Cc1n[nH]c(C)c1Sc1ccccc1N=Cc1cc(Cl)cc([N+](=O)[O-])c1O | 0.8% |
| COc1ccc(C(C(=O)Nc2ccc3c(c2)OCO3)N(C)C(=O)Cc2c[nH]c3ccccc23)cc1 (stereo unspecified) | 18.8% |
| C=CCSc1nnc(-c2ccc([N+](=O)[O-])cc2)o1 | -2.9% |
| N#CC(C#N)=C1c2cc(S(N)(=O)=O)ccc2-c2ccc(S(N)(=O)=O)cc21 | 57.5% (active) |
| COc1cc(CC(C#N)(CO)c2nc3ccccc3[nH]2)ccc1OC(F)F (stereo unspecified) | 16.3% |
| Cn1c(=O)c2c(-c3ccc(C(C)(C)C)cc3)n(N3CCOCC3)cc2n(C)c1=O | -3.7% |
| OC(COc1ccc2c(c1)OCO2)CN1CCN(c2ccc(F)cc2)CC1 (stereo unspecified) | -1% |
| Cc1ccc(-n2c(=S)[nH]c3sc4c(c3c2=O)CCC4)cc1 | 9.7% |
| CC1(C)C(=O)Nc2ccccc2N1C(=O)COc1cccnc1[N+](=O)[O-] | -1.5% |
| CCc1cc(C(=O)Cc2cnn(-c3ccccc3)c2)c(O)cc1O | 15.5% |
| COc1ccc(C(=O)NC(C)c2nnc(SCC(=O)Nc3nc4ccccc4s3)n2C)cc1 (stereo unspecified) | 4.8% |
| CC(C)c1ccc(C2CC(=O)N3CN(Cc4ccco4)CSC3=C2C#N)cc1 (stereo unspecified) | 76% (active) |
| CN(C)c1ccc(N/C=C/C(=O)C(F)(F)F)cc1 | 56.5% (active) |
